Measurements as given in PubChem BioAssay (Tox21).
Inconclusive results are not listed. Activity calls are given as the source filed them. Unless noted, calls come from the whole dose curve; as a rule, active = well fitted curve in the direction sought with a large enough effect in the repeat runs; inconclusive = weak or mixed curves; inactive = no such curve, though single readings can be large; an effect the other way counts as inactive or inconclusive.

Assays:
[1] = qHTS assay to identify aromatase inhibitors - cell viability counter screen (AID 743084);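 note: cells stimulated with testosterone during compound exposure; nearly all actives have a fitted effect of over 55% in size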
[2] = target: Aryl hydrocarbon receptor (Homo sapiens) (UniProt P35869); assay: qHTS assay to identify small molecule that activate the aryl hydrocarbon receptor (AhR) signaling pathway (AID 743085);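 note: HG2L7.5c1 human HepG2 liver cells with stably integrated DRE-driven firefly reporter; series mostly up to about 70 µM; nearly all actives have a fitted effect of over 15% in size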
Chain of Aryl hydrocarbon receptor (Homo sapiens) (P35869 whole entry, looked up): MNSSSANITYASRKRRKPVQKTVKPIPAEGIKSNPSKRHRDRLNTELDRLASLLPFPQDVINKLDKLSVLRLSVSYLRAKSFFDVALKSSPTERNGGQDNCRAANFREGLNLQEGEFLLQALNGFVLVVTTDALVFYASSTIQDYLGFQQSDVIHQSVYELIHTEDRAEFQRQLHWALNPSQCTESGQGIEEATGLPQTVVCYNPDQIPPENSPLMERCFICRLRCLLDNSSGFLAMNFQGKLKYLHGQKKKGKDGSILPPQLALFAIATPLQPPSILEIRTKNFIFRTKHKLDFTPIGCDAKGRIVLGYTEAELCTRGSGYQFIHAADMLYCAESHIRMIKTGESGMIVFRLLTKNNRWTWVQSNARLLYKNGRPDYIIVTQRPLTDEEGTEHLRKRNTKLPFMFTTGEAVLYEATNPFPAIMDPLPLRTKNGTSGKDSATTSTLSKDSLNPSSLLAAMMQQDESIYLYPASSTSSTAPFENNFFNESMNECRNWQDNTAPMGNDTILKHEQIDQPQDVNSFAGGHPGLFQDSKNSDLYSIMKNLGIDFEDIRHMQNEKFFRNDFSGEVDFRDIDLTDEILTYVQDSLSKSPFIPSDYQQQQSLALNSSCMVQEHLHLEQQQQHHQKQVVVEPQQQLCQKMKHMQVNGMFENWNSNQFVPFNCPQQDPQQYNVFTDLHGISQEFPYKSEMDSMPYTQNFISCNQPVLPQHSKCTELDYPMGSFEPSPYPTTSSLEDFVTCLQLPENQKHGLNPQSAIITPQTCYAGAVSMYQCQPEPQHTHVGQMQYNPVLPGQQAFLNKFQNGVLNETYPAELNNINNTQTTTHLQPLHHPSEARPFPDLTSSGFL
Procedure, shortened: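 Reporter assay in engineered HepG2 line HG2L7.5c1, whose plasmid carries twenty dioxin responsive elements upstream of firefly luciferase. Treatment lasted 24 h at 37C; ONE-Glo luminescence gauged induction.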

[3] = qHTS assay to identify small molecule that activate the aryl hydrocarbon receptor (AhR) signaling pathway - cell viability counter screen (AID 743086);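 note: HepG2 liver cells carrying the AhR DRE luciferase reporter; series mostly up to about 70 µM; nearly all actives have a fitted effect of over 45% in size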
Procedure, shortened: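 HepG2-AhR-luc (HG2L7.5c1) cells, 4000/well, treated 24 h at 37 C with compound; viability measured as CellTiter-Fluor fluorescence after 30 min in the same wells as the luciferase read.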

[4] = target: Peroxisome proliferator-activated receptor gamma (Homo sapiens) (UniProt P37231); assay: qHTS assay to identify small molecule agonists of the peroxisome proliferator-activated receptor gamma (PPARg) signaling pathway (AID 743094; active = well fitted activation curve with a large enough effect in the signal ratio in the repeat runs, not every such curve was filed as active; the % refers to the signal ratio)
Chain of Peroxisome proliferator-activated receptor gamma (Homo sapiens) (P37231 whole entry, looked up): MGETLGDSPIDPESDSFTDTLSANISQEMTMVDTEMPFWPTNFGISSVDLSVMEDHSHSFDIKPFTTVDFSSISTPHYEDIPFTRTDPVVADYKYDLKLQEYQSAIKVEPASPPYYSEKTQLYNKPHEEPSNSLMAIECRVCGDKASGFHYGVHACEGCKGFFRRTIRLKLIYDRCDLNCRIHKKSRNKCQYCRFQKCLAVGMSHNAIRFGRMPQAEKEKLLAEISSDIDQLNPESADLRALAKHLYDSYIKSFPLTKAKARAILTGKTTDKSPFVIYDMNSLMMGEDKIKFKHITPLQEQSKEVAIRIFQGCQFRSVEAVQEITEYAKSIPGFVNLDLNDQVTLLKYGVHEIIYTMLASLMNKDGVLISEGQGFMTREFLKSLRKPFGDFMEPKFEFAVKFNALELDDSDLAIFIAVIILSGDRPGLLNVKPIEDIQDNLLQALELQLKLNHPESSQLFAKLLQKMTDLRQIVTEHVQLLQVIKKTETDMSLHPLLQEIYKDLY
Procedure, shortened: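 Following 5 h plating at 37C, PPARg-bla HEK293H cells receive compound or DMSO for 17 h; fluorescence intensity is recorded after LiveBLAzer B/G loading for 1 h at room temperature.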

[5] = qHTS assay to identify small molecule antagonists of the peroxisome proliferator-activated receptor gamma (PPARg) signaling pathway - cell viability counter screen (AID 743194); note: nearly all actives have a fitted effect of over 55% in size
Procedure, shortened: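 Cytotoxicity counter screen in PPARg-bla HEK293H cells, same wells as reporter assay. Compounds plus 50 nM rosiglitazone (final) for 17 h at 37 C, then viability read by CellTiter-Glo luminescence.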

[6] = qHTS assay for small molecule agonists of the antioxidant response element (ARE) signaling pathway (AID 743202; active = well fitted activation curve with a large enough effect in the signal ratio in the repeat runs, not every such curve was filed as active; the % refers to the signal ratio)
Procedure, shortened: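 Agonist mode reporter screen: HepG2 cells with ARE-controlled beta-lactamase are incubated with test compounds for 16 h at 37 C, and beta-lactamase activity is measured as fluorescence of cleaved B/G FRET substrate.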

[7] = qHTS assay for small molecule agonists of the antioxidant response element (ARE) signaling pathway - cell viability counter screen (AID 743203; calls by dose curve; note: nearly all actives have a fitted effect of over 55% in size)
Procedure, shortened: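 Compounds in DMSO were pinned onto ARE-bla HepG2 cells plated 5 hrs earlier at 2,000 cells/well. Sixteen hours later at 37C/5% CO2, CellTiter-Glo was added and luminescence measured after 30 min at room temperature.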

[8] = qHTS assay for small molecule activators of the heat shock response signaling pathway - cell viability counter screen (AID 743209); note: nearly all actives have a fitted effect of over 50% in size
Procedure, shortened: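 Counter screen for cytotoxicity in HeLa HSE-bla reporter cells. Treatment was 5 h at 37 C; viability was detected by luminescent ATP assay (CellTiter-Glo) in the same wells as the beta-lactamase read.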

[9] = target: Peroxisome proliferator-activated receptor gamma (Homo sapiens) (UniProt P37231); assay: qHTS assay to identify small molecule antagonists of the peroxisome proliferator-activated receptor gamma (PPARg) signaling pathway (AID 743191; calls by dose curve; note: series mostly up to about 63 µM; nearly all actives have a fitted effect of over 30% in size)
Procedure, shortened: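 GeneBLAzer PPARg UAS-bla HEK293H cells, 5 h post-plating, exposed to compounds 17 h at 37C. LiveBLAzer B/G FRET substrate added for 1 h at room temperature; beta-lactamase reporter read by fluorescence intensity.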

[10] = qHTS assay for small molecule activators of the heat shock response signaling pathway (AID 743210; active = well fitted activation curve with a large enough effect in the signal ratio in the repeat runs, with a control signal flat, not every such curve was filed as active; the % refers to the signal ratio;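 note: HeLa cells with beta-lactamase reporter driven by heat shock elements; series mostly up to about 63 µM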)
Procedure, shortened: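 Quantitative high-throughput format using an engineered HeLa line in which heat shock response elements drive beta-lactamase; after 5 h with compound, cells received a B/G FRET substrate and fluorescence was read.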

Measured: Potency

O=C(O)[C@@H]1CSCN1
not listed: [9] | [10]
inactive: all other assays above

C=CCCC=C
not listed: [5] | [10]
inactive: all other assays above

CC(C)(CO)[C@@H](O)C(=O)NCCC(=O)O
not listed: [6]
inactive: all other assays above

CCOC(=O)CS
not listed: [9] | [10]
inactive: all other assays above

CCN(CC)C(=O)N(CC)CC
not listed: [5] | [6]
inactive: all other assays above

COc1ccc(S(=O)(=O)Nc2nnc(CC(C)C)s2)cc1
not listed: [9]
inactive: all other assays above

CN1CCN(C2=Nc3ccccc3Oc3ccc(Cl)cc32)CC1
not listed: [9]
inactive: all other assays above

C[C@]12CCC(=O)C=C1CC[C@@H]1[C@@H]2CC[C@@]2(C)[C@H]1CC[C@]2(O)C(=O)CO
not listed: [5] | [9]
inactive: all other assays above

CC(C)OC(C)C
not listed: [6]
inactive: all other assays above

CC(C)C1=CC2=CC[C@@H]3[C@](C)(CCC[C@@]3(C)C(=O)O)[C@H]2CC1
not listed: [6] | [9] | [10]
inactive: all other assays above

FC(F)(F)C(F)(F)C(F)(F)C(F)(F)C(F)(F)C(F)(F)C(F)(F)C(F)(F)Br
not listed: [9]
inactive: all other assays above

Cc1ccc([N+](=O)[O-])cc1Cl
not listed: [5]
inactive: all other assays above

CC1(C)C(=O)N(Cl)C(=O)N1Br
not listed: [6] | [7] | [10]
inactive: all other assays above

CCOC(=O)C(Br)c1ccccc1 (stereo not given)
not listed: [6] | [9]
inactive: all other assays above

CCCc1c2oc(C(=O)O)cc(=O)c2cc2c(=O)cc(C(=O)O)n(CC)c12
not listed: [9] | [10]
inactive: all other assays above

NCCC(O)(P(=O)(O)O)P(=O)(O)O
not listed: [9]
inactive: all other assays above

CC(C)c1ccccc1
not listed: [5] | [8] | [10]
inactive: all other assays above

COc1ccccc1N1CCN(CCCNc2cc(=O)n(C)c(=O)n2C)CC1
not listed: [6] | [9]
inactive: all other assays above

O=C(O)[C@@H](O)[C@H](O)[C@H](O)[C@@H](O)C(=O)O
not listed: [8] | [9]
inactive: all other assays above

CCNCCO
not listed: [7] | [9]
inactive: all other assays above

CN1C(=O)CC(c2ccccc2)C1=O (stereo not given)
not listed: [9]
inactive: all other assays above

CC(C)=CCC[C@](C)(O)[C@@H]1CC=C(C)CC1
inactive: [1] | [2] | [3] | [4] | [5] | [7]

CC(CNC1CCCCC1)OC(=O)c1ccccc1 (stereo not given)
not listed: [9]
inactive: all other assays above

CC/C=C\CCOC(=O)CCCCC
not listed: [6] | [7]
inactive: all other assays above

Oc1ccccc1F
not listed: [9]
inactive: all other assays above

ClC(Cl)Cl
not listed: [4] | [9]
inactive: all other assays above

OCc1ccccc1O
inactive: [1] | [2] | [3] | [5] | [7] | [8]

CC1(C)S[C@@H]2[C@H](NC(=O)C(C(=O)O)c3ccccc3)C(=O)N2[C@H]1C(=O)O (stereo not given in full)
not listed: [5] | [6] | [9]
inactive: all other assays above

CC(C)(C)c1ccc(OC(=O)c2ccccc2O)cc1
not listed: [3]
inactive: all other assays above
